# In PubChem BioAssay AID431 (Sanford-Burnham Center for Chemical Genomics, 2006):
# Screen size: about 63,000 compounds; about 1,100 (1.7%) were called active. The sample as a whole holds a higher share of actives than the screen did. Entries with a potency or affinity are not part of this list. Values without a mark were called inactive.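 The calls were made as follows: active = compounds whose percent cytotoxicity in the single-dose primary screen, scaled between solvent and toxic-drug controls, exceeds 50; inactive = the rest.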
# Assay: viability loss of HPDE-C7K cells – cell-based, fluorescence, HTS, primary screen (AID 431);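 also: 0% = DMSO solvent wells and 100% = doxorubicin-treated wells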
# Conditions: HPDE-C7K KRASV12 cells, Alamar Blue viability, 48 h; at 10 µM; hits give high values
row,SMILES,cytotoxicity
1,O=C(c1cccs1)n1cc(C(=S)N2CCOCC2)c2ccccc21,10%
2,Cc1ccc(C)c(Cn2c(C(C)O)nc3ccccc32)c1 (stereo not given),-16.7%
3,COC(=O)c1cc(-c2c(C)oc3cc(OC(C)C)ccc3c2=O)c(C)o1,-13.5%
4,CCOC(=O)NC1(C(F)(F)F)C(=O)NC(C)=C1C#N (stereo not given),2.9%
5,CSc1ccc(Cl)c(C(=O)OCC(=O)N2CCOCC2)c1,-13.8%
6,Cc1ccc2oc(-c3ccc(NC(=O)c4cccnc4)cc3)nc2c1,56.9% (active)
7,Clc1ccc(COn2nnc3ccccc32)c(Cl)c1,0.9%
8,COc1ccc(OC)c(-n2c(O)cnc2Nc2nc(C)cc(C)n2)c1,-6.2%
9,COc1ccc(C(=O)/C=C/Nc2c(C)n(C)n(-c3ccccc3)c2=O)cc1OC,20.1%
10,CCOC(=O)c1c(C)[nH]c(C(=O)OCC(=O)N2CCc3ccccc32)c1C,-21.3%
11,O=C1CC(c2cccc(Cl)c2)Cc2nc(N3CCN(c4ccccc4)CC3)ncc21 (stereo not given),61.6% (active)
12,C=CCn1c(SCC(=O)Nc2ccc(N(C)C)cc2)nnc1-c1cccc(C)c1,33%
13,COc1ccc(/C=N/n2cc(-c3ccccc3)nc2N)cc1,70.8% (active)
14,Cc1cc(N2C(=O)C(=O)/C(=C(/O)c3ccc(F)cc3)C2c2cccc(Br)c2)no1 (stereo not given),72.5% (active)
15,CCC(c1nnnn1C1CCCC1)N(Cc1cccs1)Cc1cc2cc(C)ccc2[nH]c1=O (stereo not given),68.3% (active)
16,Cc1ccc(C2C3=C(CC(C)(C)CC3=O)NC3=C2C(=O)CC(C)(C)C3)o1,-0.9%
17,COc1ccc(NC(=O)c2cc(-c3cc(C)cc(C)c3O)n[nH]2)cc1Cl,70.7% (active)
18,CCN(CC)S(=O)(=O)c1ccc2oc(C(=O)N3CCCCCC3)c(C)c2c1,7.8%
19,COc1ccccc1C1(CC(=O)N2CCOCC2)CCOC(C(C)C)C1 (stereo not given),-15.3%
20,Cc1ccc(C(=O)CC(C(=O)O)n2cccn2)cc1 (stereo not given),-4.8%
21,COc1ccc(N=C2SC(C(=O)Nc3ccc4c(c3)OCO4)CC(=O)N2C)cc1 (stereo not given),-25%
22,O=C(O)CCC(=O)N1CCN(c2cccc(Cl)c2)CC1,-6.3%
23,CCOC(=O)Cn1c(CN2CC(C)OC(C)C2)nc2c1c(=O)n(C)c(=O)n2C (stereo not given),-2.5%
24,c1ccc(Cn2nnc3c(N4CCCC4)ncnc32)cc1,8.8%
25,CCOc1ccc(C(=O)N2CCN=C2SC)cc1OCC,-3.5%
26,COc1cc(-c2nnc3sc(-c4cccs4)nn23)cc(OC)c1OC,62.9% (active)
27,Cc1ccccc1-c1nn2c(-c3ccccc3)nnc2s1,11.2%

row,SMILES,cytotoxicity
1,COc1ccc(-c2nnc3n2N=C(c2ccccc2)CS3)cc1OC,-3%
2,O=c1[nH]c(NCCO)nc2c1C1(CCCCC1)Cc1ccccc1-2,17.6%
3,Cc1ccc(-c2nc(NCCN3CCOCC3)c3ccccc3n2)cc1,40.5%
4,Oc1ccccc1-c1nc(NCc2ccco2)c2ccccc2n1,5.3%
5,Cc1cccc(OCCn2c(=O)n(C)c3ccccc32)c1,2.1%
6,COc1ccc(C(CC(=O)O)NS(=O)(=O)c2ccc(C)cc2)cc1OC (stereo not given),-5.1%
7,O=C(O)c1cccc(S(=O)(=O)Nc2ccc3oc(=O)sc3c2)c1,6.5%
8,COc1ccc(CCN(Cc2cc3cc4c(cc3[nH]c2=O)OCO4)C(C)=O)cc1OC,-1.5%
9,Cc1sc(NC(=O)CSc2nnc(COc3ccccc3)n2C)c(C#N)c1C,4.2%
10,CC(=O)c1ccc(C(=O)Nc2nnc(-c3ccc(Cl)cc3)o2)cc1,44.7%
11,O=C(COc1ccc(Cl)cc1)Nc1ccc2oc(-c3ccncc3)nc2c1,-3%
12,O=C(NCCCN1CCCCCC1)c1ccc2c(c1)NC(=O)C(N1CCOCC1)S2 (stereo not given),-17.2%
13,Fc1ccc(Br)cc1C1C=C(c2cccnc2)Nc2ncnn21 (stereo not given),10.9%
14,CN(C)c1ccc(NC(=O)CN2CCC(C(=O)c3ccc(F)cc3)CC2)cc1,10.1%
15,Cc1cc(=O)oc2c(N)c(O)ccc12,-2.8%
16,CC(=O)c1ccc(NC(=O)c2noc3c2CCCCC3)cc1,16.4%
17,O=C1CC(N2CCN(c3ccc(F)cc3)CC2)C(=O)N1Cc1cccs1 (stereo not given),-7.6%
18,CCCN1Cc2cccc(C(=O)Nc3cc(OC)cc(OC)c3)c2C1=O,16.6%
19,COc1ccc(S(=O)(=O)n2nc(OC(=O)c3ccccc3)cc2N)cc1,0%
20,CC(C)Oc1ccc2c(=O)c(-c3ccccc3)coc2c1,53.7% (active)
21,CCOc1ccc2nc(-c3ccccc3)[nH]c2c1,57.3% (active)
22,C/C=C/COC(=O)c1[nH]c2c(c1C)C(=O)CC(c1ccc(N(C)C)cc1)C2 (stereo not given),10.6%
23,CCCc1nc(NC2CCCCC2)c(C#N)c2c1COC(C)(C)C2,-33.6%
24,CN(C)CCOc1nc(-c2ccccc2)nc2c1oc1ccccc12,56.8% (active)
25,Fc1ccc(-c2cc3nc(-c4ccccc4)cc(N4CCN(CCN5CCOCC5)CC4)n3n2)cc1,44.9%
26,COc1ccccc1-c1cc(C(=O)Nc2cccnc2)no1,71.3% (active)
27,CCCn1c(SCC(=O)NC(C)(C)C)nnc1C(C)C,-5.9%

row,SMILES,cytotoxicity
1,O=S1(=O)Nc2c(ccc3cccnc23)-c2ccccc21,86% (active)
2,COCCSc1ccccc1C(=O)Nc1cc(C)on1,85.8% (active)
3,O=C(CN1CCN(c2ccccn2)CC1)N1c2ccccc2Sc2ccc(C(F)(F)F)cc21,17%
4,Cc1n[nH]c(=O)nc1NCc1ccccc1,-17%
5,O=C(O)Cc1nc2nc3c(c(=O)n2[nH]1)CCCC3,2%
6,CN(C1CCCCC1)S(=O)(=O)c1ccc(-n2cnnn2)cc1,-13.1%
7,CC1=C(C(=O)Nc2ccccc2)C(c2ccco2)C(C#N)=C(SCC(=O)Nc2cccc(C)c2C)N1 (stereo not given),79.6% (active)
8,CCOC(=O)c1c(C)oc2c1c(C(c1cccnc1)N1CCN(C)CC1)c(O)c1ccccc12 (stereo not given),125% (active)
9,CCOc1ccc2[nH]c(=O)c(CN(CCOC)C(=O)N3CCOCC3)cc2c1,5.7%
10,O=C(Nc1ccc2oc(-c3ccccc3)nc2c1)c1cccnc1,34.5%
11,CC1CCc2nc(NC(=O)c3ccco3)sc2C1 (stereo not given),-5.4%
12,CCC1CCCCN1c1nc(-c2ccncc2)nc2ccccc12 (stereo not given),-15.6%
13,CC1CCCCN1S(=O)(=O)c1ccc(C(=O)Nc2nnc(-c3ccccc3Cl)o2)cc1 (stereo not given),56.7% (active)
14,CCS(=O)(=O)CCSc1nc2ccccc2o1,-13.9%
15,COc1ccc(OCCCC(=O)Nc2ccc3c(c2)OCCO3)cc1,12.2%
16,COC(=O)c1coc(-c2ccc(C)cc2)c1C(=O)OC,-19.4%
17,CC(C)c1nc(SCc2c(F)cccc2Cl)c2c(=O)n(C)c(=O)n(C)c2n1,70.4% (active)
18,COc1cccc(C(O)c2cnc(C(C)C)n2C)c1OC (stereo not given),10.6%
19,CCC1CCCCN1CCNC(=O)C1CCN(S(=O)(=O)c2c(C)noc2C)CC1 (stereo not given),-6.9%
20,COCCn1c(N)c(S(=O)(=O)c2cccs2)c2nc3ccccc3nc21,-1.6%
21,CC1CN(S(=O)(=O)c2cn(C)c(=O)n(C)c2=O)CC(C)O1 (stereo not given),14.8%
22,CCOC(=O)C1C2C=CC3(CN(Cc4cccs4)C(=O)C13)O2 (stereo not given),4.9%
23,COCCn1c(Cc2ccccc2)nnc1SCC(=O)NC(C)C,-14.6%
24,C=CCn1c(=N)c(C(=O)OCC)cc2c(=O)n3cccc(C)c3nc21,9.2%
25,COc1ccc(Nc2nc3ccccc3nc2C)cc1,20%
26,Nc1cc(C(=O)N2CCCC2)cc(C(=O)N2CCCC2)c1,6.7%
27,COc1cc2c(O)c3c(c(-c4ccc5c(c4)OCO5)c2cc1OC)C(=O)OC3,99.9% (active)

row,SMILES,cytotoxicity
1,Cc1cccc(-n2ncc3c(NC4CCCCC4)ncnc32)c1,11.8%
2,CCOC(=O)c1c(C)oc2c1c(C=NCc1ccccn1)c(O)c1ccccc12,99.2% (active)
3,CCc1ccc(OCC(=O)NCc2ccco2)c(Br)c1,-5.8%
4,CCOC(=O)c1sc(NC(=O)CSc2nnnn2-c2ccccc2)nc1C,9.6%
5,CN1CCN(c2nc(-c3cccnc3)nc3ccccc23)CC1,-10.1%
6,COc1ccc(CC(=O)N2CCN(C(=O)Cc3ccc(OC)cc3)CC2)cc1,-6.3%
7,CC(=O)c1ccccc1OCCCN1CCCCC1,1.2%
8,CCCCn1c2c(c3ccccc31)CCc1nonc1-2,14.8%
9,O=C1COc2ccc3ccccc3c2CN1,-9.6%
10,CCOC(=O)c1c(C)n(CC(O)c2ccccc2)c2ccc(O)cc12 (stereo not given),-7.5%
11,COC(=O)c1sc(NC(=O)COc2ccccc2OC)nc1C,-10.6%
12,COc1ccc(C)cc1NC(=O)c1ccc(S(=O)(=O)N2CCOCC2)cc1,-1.3%
13,COc1ccc(-c2cc(C(F)(F)F)nc(SCCC(=O)NCc3ccco3)n2)cc1,-8.8%
14,CSc1ccc2[nH]c(=O)cc(C)c2c1,-15.6%
15,CCOC(=O)c1ccc(OCC(=O)c2ccc(O)cc2O)cc1,11.9%
16,COc1cccc(CNC(=O)C2CCN(Cc3cnn(-c4ccccc4)c3-n3cccc3)CC2)c1,5.5%
17,COc1ccc(OC)c(S(=O)(=O)n2nnc3ccccc32)c1,11.6%
18,Cc1ccc2[nH]c(C)c(CN(C)C3CCN(C)CC3)c(=O)c2c1,-9.9%
19,CC1Oc2ccccc2N(CC(=O)c2cccc(Cl)c2)C1=O (stereo not given),-8.4%
20,CCCC(=O)Nc1sc2c(c1C#N)CCCC2,1.4%
21,Cc1cc(-c2ccccc2)c(C#N)c(N)n1,12.6%
22,O=C(Cc1cccs1)Nc1ccc(C(=O)O)cc1,-2.8%
23,COc1cccc2sc(Nc3nnc(-c4ccccc4Cl)o3)nc12,31.7%
24,CCOc1ccccc1NC(=O)NC1CCN(CC(=O)Nc2ccc3c(c2)OCCO3)CC1,-18.3%
